TrxR1 substrate = rat thioredoxin reductase 1 substrate activity; O89049; purified TrxR1 substrate turnover, NADPH consumption readout; Potency, µM (highest dose often 114 µM); actives 0.01% (n = 390,000); AID 588456; note: nearly all actives have a fitted effect of over 50% in size
Target sequence (O89049 whole entry, looked up): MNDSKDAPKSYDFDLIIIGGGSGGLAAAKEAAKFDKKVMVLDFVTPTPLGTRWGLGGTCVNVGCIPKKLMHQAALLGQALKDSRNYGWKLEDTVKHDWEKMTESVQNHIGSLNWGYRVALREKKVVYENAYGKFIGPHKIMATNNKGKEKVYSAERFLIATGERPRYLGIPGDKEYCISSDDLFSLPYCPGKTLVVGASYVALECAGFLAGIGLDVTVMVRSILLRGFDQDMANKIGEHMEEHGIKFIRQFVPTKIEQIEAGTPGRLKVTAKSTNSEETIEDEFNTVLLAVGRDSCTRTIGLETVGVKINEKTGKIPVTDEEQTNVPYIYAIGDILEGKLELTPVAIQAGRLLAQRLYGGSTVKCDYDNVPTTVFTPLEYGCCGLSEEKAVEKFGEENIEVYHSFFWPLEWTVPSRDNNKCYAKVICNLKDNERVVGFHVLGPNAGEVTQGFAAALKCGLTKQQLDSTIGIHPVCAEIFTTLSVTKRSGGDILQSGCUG
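Rat TrxR1, dispensed at 90 nM, was prereduced with 400 uM NADPH (final) for 5 min at ~22 deg C, then incubated with compound 15 min before 400 uM selenite. A first-read NADPH fluorescence drop versus no-compound background flagged substrates.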
Glioma ERSR ind = induces the endoplasmic reticulum stress response in human glioma cells; U87-MG GRP78 promoter luciferase reporter, 16 h; Potency, µM, hits mostly activators; actives 0.02% (n = 420,000); AID 602332; note: series mostly up to about 76 µM; nearly all actives have a fitted effect of over 35% in size
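Stably transfected U87-MG human glioma cells carrying a GRP78-based luminescent sensor were seeded at 1000 cells/well, pin-dosed with compounds and incubated 16 h. Luciferase reagent was then added, and end-point luminescence was read after 10 min at room temperature.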
Anesthetic bind = binds horse apoferritin like a general anesthetic | apoferritin/1-aminoanthracene competitive binding, fluorescence | Potency, µM (doses to about 77.5 µM), actives largely listed as inhibitors | actives 0.074% (n = 350,000) | AID 485281; note: nearly all actives have a fitted effect of over 20% in size
Target sequence (P02791 2-175 limits assumed): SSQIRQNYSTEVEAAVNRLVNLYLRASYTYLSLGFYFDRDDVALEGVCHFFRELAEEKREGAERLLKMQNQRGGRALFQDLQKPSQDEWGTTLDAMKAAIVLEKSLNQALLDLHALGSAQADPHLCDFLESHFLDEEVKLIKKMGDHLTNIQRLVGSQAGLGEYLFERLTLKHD
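In PBS, apoferritin at 10 uM is loaded with 1-AMA from a 50% saturated solution. After 10 min of compound exposure at ambient temperature, reduced 535 nm fluorescence indicates probe displacement.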
ALOX12 inh = blocks human arachidonate 12S-lipoxygenase. P18054. purified 12hLO, xylenol orange hydroperoxide absorbance. Potency, µM (doses to about 108 µM), hits mostly inhibitors. actives 1.1% (n = 580,000). AID 1671190
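Purified human 12hLO (150 nM final) in 25 mM Hepes, 0.01% Triton X-100, pH 7.0 was preincubated 15 min at room temperature with compound. Then 40 uM arachidonic acid was added, 30 min. Hydroperoxide was read by Fe-XO absorbance ratio 573/405 nm.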
rTrxR1 inhibitor = rat TrxR1 inhibition | recombinant rTrxR1, NADPH fluorescence consumption, selenite substrate | Potency, µM (highest dose often 114 µM), actives largely listed as inhibitors | actives 1% (n = 390,000) | AID 588453; note: nearly all actives have a fitted effect of over 65% in size
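Rat TrxR1 (90 nM in the dispensed reagent) was pre-reduced with 400 uM NADPH for 5 min at room temperature, then incubated with compound for 15 min. After 400 uM selenite was added, NADPH fluorescence (Ex 340/Em 450 nm) was followed for 8 min.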
mIDH1 inhibitor = human IDH1 R132H inhibition | O75874 | IDH1-R132H enzyme, NADPH consumption, diaphorase/resazurin fluorescence | Potency, µM (titrated, usually from 76.6 µM), hits mostly inhibitors | actives 0.093% (n = 390,000); note: nearly all actives have a fitted effect of over 65% in size
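IDH1-R132H (0.5 ug/mL dispensed) in pH 7.5 Tris buffer was preincubated 30 min with compound, then given a substrate mix of 0.016 mM NADPH and 2 mM alpha-KG for 80 min at room temperature; remaining NADPH was read by diaphorase/resazurin fluorescence.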
Hits are given with their value; i = inactive; ? = inconclusive; nt = no result given; [ ] = another dose, or the depositor's remark. An excerpt weighted towards active compounds, which were near 1.7% of everything screened. Calls come from the whole dose curve; as a rule, active = well fitted curve in the direction sought with a large enough effect; inconclusive = small, poorly fitted or top-dose-only effect, or another doubt; inactive = no such curve, though single readings can be large; an effect the other way counts as inactive or inconclusive.

SMILES	TrxR1 substrate	Glioma ERSR ind	Anesthetic bind	ALOX12 inh	rTrxR1 inhibitor	mIDH1 inhibitor
COc1cc(/C=N/Nc2nc3ccccc3[nH]2)cc(OC)c1O	i	i	i	i	i	i
O=C(COc1ccccc1)NC1CCCCCCC1	i	i	45µM	i	i	i
c1ccc(N/N=C(\Cc2nc3ccccc3[nH]2)c2ccccc2)cc1	i	i	i	?	i	i
O=C(NC(=S)NC1CCCC1)c1ccccc1	i	i	i	13µM	?	i
Cc1cc(Sc2ncnc(N)c2[N+](=O)[O-])ncn1	i	i	i	nt	?	i
Cc1cc(C(=O)NN)c(C)o1	i	i	i	i	i	i
CS(=O)(=O)NC[C@H]1Cn2c(-c3ccc(F)cc3)cnc2CO1	nt	nt	nt	i	nt	nt
N#Cc1c(N2CCN(CC(=O)Nc3cccc(Cl)c3)CC2)nc(-c2ccco2)c2c1CCC2	nt	nt	nt	i	nt	nt
COc1ccc(-c2cc3c(=O)n(CC(=O)Nc4cc(C)ccc4C)ccn3n2)cc1	i	nt	i	?	i	nt
CCN1C(=O)[C@H]2[C@@H](c3ccc(-c4ccc(Cl)c(Cl)c4)cc3)N[C@@](C)(C(=O)OC)[C@H]2C1=O	i	i	nt	40µM	i	i
CCn1c(=O)c2c(n3c(=S)[nH]nc13)-c1ccccc1CC21CCCCC1	i	i	i	14µM	?	i
CCCCNC(=O)Cc1csc2nc(C)c(-c3cc(C)n(-c4cccc(Cl)c4)n3)c(=O)n12	nt	nt	nt	40µM	nt	nt
COc1ccc(C2=CC(=O)OC3(CCCCC3)O2)cc1	i	i	?	?	i	i
COc1cc(C(=O)OCCOc2ccc(F)cc2)cc(OC)c1OC	nt	nt	nt	i	nt	nt
CNc1ccnc(-c2ccccc2OC)n1	nt	i	nt	16µM	nt	nt
CC1(c2nnc(Cc3ccccc3)o2)CC(c2ccc(Cl)cc2)=NO1 (centres undefined)	i	i	nt	i	i	i
CCCCN(C(=O)c1cc(-c2ccco2)nc2ccccc12)c1c(N)n(CCCC)c(=O)[nH]c1=O	i	i	nt	?	?	i
CC(C)C[C@H]1CCC[C@H](CC(C)C)[N+]1(C)C	nt	nt	nt	14.1µM	nt	nt
CC1(C(=O)OCC(=O)Nc2nc(-c3ccc(F)c(F)c3)cs2)CC1(Cl)Cl (centres undefined)	i	i	i	56µM	i	i
Cc1ccc(-c2cc(C(=O)NN3CCOCC3)c3cc(Br)ccc3n2)o1	i	i	i	?	i	i
O=C(NCc1cccnc1)/C(=C/c1ccc(-c2cccc(C(F)(F)F)c2)o1)NC(=O)c1ccccc1	i	i	i	i	i	i
S=C(NCCc1ccccc1)N/N=C/c1ccccc1Cl	i	i	i	39.8µM	i	i
Cc1csc(NC(=O)c2ccc3ccccc3n2)n1	i	i	i	14µM	i	i
O=C(Nc1nnc(-c2ccco2)o1)c1ccc(Cl)cc1	i	i	i	25µM	i	i
CCCC(=O)OCCNc1cc(SCc2ccco2)c2nonc2c1[N+](=O)[O-]	i	?	?	?	3.98µM	i
SMILES	TrxR1 substrate	Glioma ERSR ind	Anesthetic bind	ALOX12 inh	rTrxR1 inhibitor	mIDH1 inhibitor
CCCCCN1CCN(c2nc3c(c(=O)[nH]c(=O)n3C)n2Cc2ccc(Cl)cc2)CC1	nt	nt	nt	i	nt	nt
CCCCn1cc(S(=O)(=O)c2ccc(OC)cc2)c(=O)c2cc(OC)ccc21	nt	nt	nt	i	nt	nt
Clc1ccc(-n2cnnn2)cc1	i	i	i	i	i	i
C=CCOc1ccc(CNC2CCN(S(C)(=O)=O)CC2)cc1CC=C	nt	nt	nt	i	nt	nt
O=S(=O)(Nc1ccc(O)c(Sc2nc3ccccc3s2)c1)c1ccc(F)cc1	i	i	?	?	i	?
Cc1cc(C)cc(NC(=O)CSc2oc(-c3cccs3)nc2S(=O)(=O)c2ccc(Br)cc2)c1	i	i	i	?	i	i
COCCC(=O)N1CCC2(CC1)CN(C(C)=O)CC2COC (centres undefined)	nt	nt	nt	i	nt	nt
CCOc1cccc(C(=O)NC(=S)Nc2cccc(C)c2)c1	i	i	i	20µM	5.01µM	i
CN1CCN(c2cc(=O)n(Cc3ccc(F)cc3)c(=O)[nH]2)CC1	i	i	i	i	14µM	i
COCCNC(=O)[C@H]1C[C@H](Oc2ccccc2)CN1Cc1ccc(C)o1	nt	nt	nt	i	nt	nt
COc1cccc([C@@H]2Oc3ccc(OC)cc3/C(=N/O[C@@H](C)c3cc(-c4c(C)cc(C)cc4C)no3)[C@@H]2O)c1	nt	i	i[15.3 µM]	nt	nt	nt
Cc1ccc(S(=O)(=O)N(C)CC(=O)Nc2nc3ccccc3s2)cc1	i	i	i	i	i	i
Cc1ccc(-c2cc(C(=O)NC3=NCCS3)c3cc(Br)ccc3n2)o1	nt	nt	i	nt	nt	nt
Cc1ccc(C)c(/C(O)=C2\C(=O)C(=O)N(c3nnc(C)s3)C2c2ccc(C(C)C)cc2)c1 (centres undefined)	nt	nt	nt	44.7µM	nt	nt
COc1ccc(S(=O)(=O)N2CCN(Cc3cc(OC)c(O)c(OC)c3)CC2)cc1	i	i	i	0.56µM	?	i
O=C(NCc1cccnc1)/C(=C/c1ccc(-c2ccc(Cl)cc2)o1)S(=O)(=O)c1ccccc1	i	i	i	i	5µM	i
N/C(=N\C(=S)Nc1ccc2c(c1)OCO2)c1ccccc1	nt	i	nt	?	nt	nt
Cc1ccc(-c2ccnc(=S)[nH]2)cc1C	nt	nt	nt	2.5µM	nt	nt
Nc1ccc(-c2cc(C(=O)O)c3ccccc3n2)cc1	nt	nt	nt	17.8µM	nt	nt
CC(C)CN1CCN(C(=O)COC(=O)c2ccc(S(C)(=O)=O)c([N+](=O)[O-])c2)CC1	nt	i	nt	i	nt	nt
CC(C)c1ccc(C(=O)N2CCC(OC3CCN(C)CC3)CC2)cc1	nt	nt	nt	i	nt	nt
COc1cc(/C=C2\N=C(C)OC2=O)cc(Cl)c1OC(C)=O	i	i	i	?	40µM	i
CCOC(=O)N1CCN(C(=O)C[C@H]2C[C@@]3(C(=O)OC)C(=C[C@H](COCc4ccccc4)O[C@@H]3C)N(Cc3ccc4c(c3)OCO4)C2=O)CC1	nt	nt	nt	i	nt	nt
O=C(N[C@@H]1CN(Cc2ccc3cc[nH]c3c2)C[C@H]1CO)c1ccccc1	nt	nt	nt	28.2µM	nt	nt
O=[N+]([O-])c1cc(Cl)cc(/C=N/NC(=S)Nc2ccc(S(=O)(=O)N3CCOCC3)cc2)c1O	i	i	?	?	79µM	?
SMILES	TrxR1 substrate	Glioma ERSR ind	Anesthetic bind	ALOX12 inh	rTrxR1 inhibitor	mIDH1 inhibitor
COc1cc(C2c3c(n[nH]c3C)C(=O)N2c2ccc(Br)cc2)ccc1O (centres undefined)	i	i	i	?	7.9µM	i
Cc1nnc(N2C(=O)C(O)=C(C(=O)c3ccco3)C2c2ccc(C(C)(C)C)cc2)s1 (centres undefined)	i	i	i	7.94µM	i	i
O=C(O)c1cc(-c2cc(C(=O)O)c3ccccc3n2)nc2ccccc12	nt	nt	i	nt	nt	nt
Cc1ccc(C(=O)NC(=S)Nc2cccc(NC(=O)c3ccccc3)c2)cc1[N+](=O)[O-]	i	i	i	25.1µM	i	i
CCn1cc(C(=O)NC(=S)Nc2ccccc2Br)cn1	i	i	?	28µM	?	i
Cc1ccc(C)n1C1C(=O)N(Cc2ccc(C(C)C)cc2)c2c(F)cccc21 (centres undefined)	nt	nt	nt	32µM	nt	nt
Cc1[nH]n(-c2ncc(-c3ccccc3)s2)c(=O)c1C(c1ccc(Cl)cc1)C(C#N)C#N (centres undefined)	i	i	i	?	22µM	i
C[C@H](NC(=O)C[C@@H]1C=C[C@@H](NC(=O)CN2CCOCC2)[C@@H](CO)O1)c1ccccc1	nt	nt	nt	i	nt	nt
